The term residual activity denotes the signal under treatment as a percentage of the control signal.

Assay [1] has as its target T1, Muscle, skeletal receptor tyrosine-protein kinase (Homo sapiens) (UniProt O15146).
T1 sequence (whole entry): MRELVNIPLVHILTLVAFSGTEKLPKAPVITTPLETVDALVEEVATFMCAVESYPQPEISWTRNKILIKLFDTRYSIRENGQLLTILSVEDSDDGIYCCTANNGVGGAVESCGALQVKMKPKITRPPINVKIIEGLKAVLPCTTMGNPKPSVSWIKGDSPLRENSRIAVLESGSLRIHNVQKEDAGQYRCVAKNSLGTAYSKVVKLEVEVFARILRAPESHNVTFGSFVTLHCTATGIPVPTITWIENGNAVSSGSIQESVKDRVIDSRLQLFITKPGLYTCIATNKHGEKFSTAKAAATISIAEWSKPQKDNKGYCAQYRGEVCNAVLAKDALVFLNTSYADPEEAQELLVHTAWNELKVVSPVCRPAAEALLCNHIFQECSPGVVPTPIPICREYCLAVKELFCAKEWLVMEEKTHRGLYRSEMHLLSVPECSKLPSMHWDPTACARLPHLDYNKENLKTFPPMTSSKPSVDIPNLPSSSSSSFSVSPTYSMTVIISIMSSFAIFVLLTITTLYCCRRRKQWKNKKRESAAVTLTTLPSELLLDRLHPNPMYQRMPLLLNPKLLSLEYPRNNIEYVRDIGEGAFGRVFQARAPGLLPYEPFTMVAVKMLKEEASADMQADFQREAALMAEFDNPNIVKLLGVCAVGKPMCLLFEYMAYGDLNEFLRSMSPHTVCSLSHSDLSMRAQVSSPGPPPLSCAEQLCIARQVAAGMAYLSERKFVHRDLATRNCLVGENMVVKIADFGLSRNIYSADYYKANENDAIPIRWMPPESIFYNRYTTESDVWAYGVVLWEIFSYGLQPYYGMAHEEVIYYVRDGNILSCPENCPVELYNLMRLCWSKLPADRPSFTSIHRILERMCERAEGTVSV
As to conditions: at 1 µM.

Assay [2] concerns the target T1, Muscle, skeletal receptor tyrosine-protein kinase (Homo sapiens). To be noted: at 10 µM.
For assay [3], the target named is T2, Serine/threonine-protein kinase Nek11 (Homo sapiens) (UniProt Q8NG66).
T2 sequence (whole entry): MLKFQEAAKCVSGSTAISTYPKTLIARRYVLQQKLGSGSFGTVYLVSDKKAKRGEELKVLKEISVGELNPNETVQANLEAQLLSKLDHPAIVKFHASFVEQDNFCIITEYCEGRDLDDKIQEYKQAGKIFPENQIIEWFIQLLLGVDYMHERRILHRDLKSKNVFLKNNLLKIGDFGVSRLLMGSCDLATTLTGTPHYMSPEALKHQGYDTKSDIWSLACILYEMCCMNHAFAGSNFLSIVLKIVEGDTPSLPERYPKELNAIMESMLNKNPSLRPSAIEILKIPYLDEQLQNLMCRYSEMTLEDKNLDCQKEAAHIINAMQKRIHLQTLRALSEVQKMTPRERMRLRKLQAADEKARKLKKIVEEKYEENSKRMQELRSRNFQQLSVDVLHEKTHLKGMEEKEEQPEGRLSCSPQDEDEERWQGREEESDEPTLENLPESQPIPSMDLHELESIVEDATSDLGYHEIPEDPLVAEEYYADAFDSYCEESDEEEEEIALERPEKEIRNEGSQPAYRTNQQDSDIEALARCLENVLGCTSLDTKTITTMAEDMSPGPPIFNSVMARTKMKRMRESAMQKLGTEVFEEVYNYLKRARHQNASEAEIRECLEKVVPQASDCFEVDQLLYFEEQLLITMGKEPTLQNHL
To be noted: at 1 µM.

Assay [4] concerns the target T2, Serine/threonine-protein kinase Nek11 (Homo sapiens). To be noted: at 10 µM.
Assay [5] concerns the target T3, Serine/threonine-protein kinase Nek2 (Homo sapiens) (UniProt P51955).
T3 sequence (whole entry): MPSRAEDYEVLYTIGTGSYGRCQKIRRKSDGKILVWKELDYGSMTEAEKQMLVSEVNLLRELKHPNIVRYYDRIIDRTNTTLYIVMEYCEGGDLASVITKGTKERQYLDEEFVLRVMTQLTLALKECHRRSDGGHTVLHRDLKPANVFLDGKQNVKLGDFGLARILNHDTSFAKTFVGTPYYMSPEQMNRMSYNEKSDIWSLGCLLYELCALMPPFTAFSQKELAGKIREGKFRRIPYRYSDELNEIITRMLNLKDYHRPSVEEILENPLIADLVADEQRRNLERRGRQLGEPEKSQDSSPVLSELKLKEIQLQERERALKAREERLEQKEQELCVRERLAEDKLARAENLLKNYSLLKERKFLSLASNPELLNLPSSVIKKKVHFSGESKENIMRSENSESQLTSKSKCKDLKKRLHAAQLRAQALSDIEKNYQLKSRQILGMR
As to conditions: at 1 µM.

The target of assay [6] is T3, Serine/threonine-protein kinase Nek2 (Homo sapiens). As to conditions: at 10 µM.
Assay [7] concerns the target T4, Serine/threonine-protein kinase Nek3 (Homo sapiens) (UniProt P51956).
T4 sequence (whole entry): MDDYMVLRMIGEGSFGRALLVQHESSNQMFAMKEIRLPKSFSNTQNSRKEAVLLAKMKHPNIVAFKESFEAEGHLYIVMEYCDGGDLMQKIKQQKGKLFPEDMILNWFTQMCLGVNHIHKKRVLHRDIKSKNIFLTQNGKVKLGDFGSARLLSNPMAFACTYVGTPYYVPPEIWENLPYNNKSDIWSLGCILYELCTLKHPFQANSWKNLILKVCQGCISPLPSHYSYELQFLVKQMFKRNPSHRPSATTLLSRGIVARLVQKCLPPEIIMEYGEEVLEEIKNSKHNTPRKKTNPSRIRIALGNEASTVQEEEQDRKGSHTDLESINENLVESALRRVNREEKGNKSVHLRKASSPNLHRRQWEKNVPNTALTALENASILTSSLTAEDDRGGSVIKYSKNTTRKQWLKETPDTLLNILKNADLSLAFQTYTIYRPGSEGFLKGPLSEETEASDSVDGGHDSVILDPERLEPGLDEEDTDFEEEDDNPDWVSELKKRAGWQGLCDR
As to conditions: at 1 µM.

The target in assay [8] is T4, Serine/threonine-protein kinase Nek3 (Homo sapiens). To be noted: at 10 µM.
Assay [9] concerns the target Serine/threonine-protein kinase tousled-like 2 (Homo sapiens) (UniProt Q86UE8). To be noted: at 1 µM.
Assay [10] shares this target. As to conditions: at 10 µM.
In assay [11] the target is T5, Testis-specific serine/threonine-protein kinase 1 (Homo sapiens) (UniProt Q9BXA7).
T5 sequence (whole entry): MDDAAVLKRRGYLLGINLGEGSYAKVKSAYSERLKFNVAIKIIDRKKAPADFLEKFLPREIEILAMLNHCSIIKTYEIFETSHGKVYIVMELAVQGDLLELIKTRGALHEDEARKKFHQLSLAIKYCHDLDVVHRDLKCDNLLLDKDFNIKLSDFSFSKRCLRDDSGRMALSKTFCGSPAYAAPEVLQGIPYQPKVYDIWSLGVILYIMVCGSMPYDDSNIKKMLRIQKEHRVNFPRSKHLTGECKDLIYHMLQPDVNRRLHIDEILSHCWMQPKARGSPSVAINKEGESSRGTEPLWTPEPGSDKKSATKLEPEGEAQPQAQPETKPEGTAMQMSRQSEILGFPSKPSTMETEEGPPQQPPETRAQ
To be noted: at 1 µM.

Assay [12] has as its target T5, Testis-specific serine/threonine-protein kinase 1 (Homo sapiens). As to conditions: at 10 µM.
Assay [13] addresses T6, Testis-specific serine/threonine-protein kinase 2 (Homo sapiens) (UniProt Q96PF2).
T6 sequence (whole entry): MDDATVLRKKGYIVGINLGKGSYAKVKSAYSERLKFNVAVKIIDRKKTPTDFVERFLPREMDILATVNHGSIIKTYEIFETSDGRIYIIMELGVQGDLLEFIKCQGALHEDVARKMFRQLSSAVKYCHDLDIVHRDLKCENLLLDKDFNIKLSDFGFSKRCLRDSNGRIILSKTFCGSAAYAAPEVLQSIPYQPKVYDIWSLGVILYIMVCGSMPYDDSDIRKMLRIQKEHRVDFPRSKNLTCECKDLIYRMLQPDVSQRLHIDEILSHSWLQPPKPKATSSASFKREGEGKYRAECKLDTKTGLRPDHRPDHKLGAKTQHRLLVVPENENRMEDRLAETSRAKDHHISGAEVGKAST
To be noted: at 10 µM.

Assay [14] concerns the target T7, Tyrosine-protein kinase Tec (Homo sapiens) (UniProt P42680).
T7 sequence (whole entry): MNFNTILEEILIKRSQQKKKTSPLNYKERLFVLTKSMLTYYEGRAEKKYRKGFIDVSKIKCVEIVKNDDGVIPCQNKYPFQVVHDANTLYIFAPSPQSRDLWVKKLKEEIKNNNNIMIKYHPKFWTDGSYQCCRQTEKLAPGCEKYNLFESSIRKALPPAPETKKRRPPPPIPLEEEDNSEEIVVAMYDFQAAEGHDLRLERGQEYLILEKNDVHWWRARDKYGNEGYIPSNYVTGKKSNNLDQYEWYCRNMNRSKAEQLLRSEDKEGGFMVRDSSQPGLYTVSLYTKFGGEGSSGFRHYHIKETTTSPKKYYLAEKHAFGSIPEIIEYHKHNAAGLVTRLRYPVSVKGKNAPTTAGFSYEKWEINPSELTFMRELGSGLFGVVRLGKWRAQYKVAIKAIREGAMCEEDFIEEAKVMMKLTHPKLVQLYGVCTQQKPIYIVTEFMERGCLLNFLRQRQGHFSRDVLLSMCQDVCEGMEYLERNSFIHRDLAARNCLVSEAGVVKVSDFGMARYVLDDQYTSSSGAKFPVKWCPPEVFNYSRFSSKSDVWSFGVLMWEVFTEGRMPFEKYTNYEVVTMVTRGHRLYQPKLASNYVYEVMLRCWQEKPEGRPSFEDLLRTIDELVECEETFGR
As to conditions: at 1 µM.

The target in assay [15] is T7, Tyrosine-protein kinase Tec (Homo sapiens). As to conditions: at 10 µM.
The target in assay [16] is Angiopoietin-1 receptor (Homo sapiens) (UniProt Q02763). As to conditions: at 1 µM.
The target is the same in assay [17]. To be noted: at 10 µM.
Assay [18] has as its target High affinity nerve growth factor receptor (Homo sapiens) (UniProt P04629). As to conditions: at 1 µM.
For assay [19] the target is unchanged. As to conditions: at 10 µM.
In assay [20] the target is BDNF/NT-3 growth factors receptor (Homo sapiens) (UniProt Q16620). As to conditions: at 1 µM.

SMILES strings stand for the structures.

Sequence of BDNF/NT-3 growth factors receptor (Homo sapiens) (Q16620 32-822 limits assumed): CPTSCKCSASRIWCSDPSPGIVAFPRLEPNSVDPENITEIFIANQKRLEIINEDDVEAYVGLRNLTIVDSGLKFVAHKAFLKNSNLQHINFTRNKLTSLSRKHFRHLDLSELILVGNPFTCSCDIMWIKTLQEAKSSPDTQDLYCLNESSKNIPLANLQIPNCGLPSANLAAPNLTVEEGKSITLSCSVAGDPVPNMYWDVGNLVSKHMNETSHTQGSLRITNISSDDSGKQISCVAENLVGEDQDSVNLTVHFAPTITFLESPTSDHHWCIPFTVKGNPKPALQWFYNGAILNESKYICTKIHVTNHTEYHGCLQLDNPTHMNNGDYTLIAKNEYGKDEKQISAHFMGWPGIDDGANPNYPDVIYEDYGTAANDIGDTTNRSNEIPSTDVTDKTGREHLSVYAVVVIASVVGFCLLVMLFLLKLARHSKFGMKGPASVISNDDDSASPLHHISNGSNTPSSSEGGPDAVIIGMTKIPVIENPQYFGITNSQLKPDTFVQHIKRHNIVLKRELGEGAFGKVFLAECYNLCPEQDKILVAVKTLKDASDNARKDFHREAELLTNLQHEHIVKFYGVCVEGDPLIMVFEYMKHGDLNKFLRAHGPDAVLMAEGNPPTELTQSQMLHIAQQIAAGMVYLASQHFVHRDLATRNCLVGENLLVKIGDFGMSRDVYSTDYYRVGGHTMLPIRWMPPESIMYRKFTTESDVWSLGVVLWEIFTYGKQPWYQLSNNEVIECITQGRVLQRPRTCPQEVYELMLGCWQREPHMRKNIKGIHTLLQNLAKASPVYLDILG
Sequence of High affinity nerve growth factor receptor (Homo sapiens) (P04629 33-796 limits assumed): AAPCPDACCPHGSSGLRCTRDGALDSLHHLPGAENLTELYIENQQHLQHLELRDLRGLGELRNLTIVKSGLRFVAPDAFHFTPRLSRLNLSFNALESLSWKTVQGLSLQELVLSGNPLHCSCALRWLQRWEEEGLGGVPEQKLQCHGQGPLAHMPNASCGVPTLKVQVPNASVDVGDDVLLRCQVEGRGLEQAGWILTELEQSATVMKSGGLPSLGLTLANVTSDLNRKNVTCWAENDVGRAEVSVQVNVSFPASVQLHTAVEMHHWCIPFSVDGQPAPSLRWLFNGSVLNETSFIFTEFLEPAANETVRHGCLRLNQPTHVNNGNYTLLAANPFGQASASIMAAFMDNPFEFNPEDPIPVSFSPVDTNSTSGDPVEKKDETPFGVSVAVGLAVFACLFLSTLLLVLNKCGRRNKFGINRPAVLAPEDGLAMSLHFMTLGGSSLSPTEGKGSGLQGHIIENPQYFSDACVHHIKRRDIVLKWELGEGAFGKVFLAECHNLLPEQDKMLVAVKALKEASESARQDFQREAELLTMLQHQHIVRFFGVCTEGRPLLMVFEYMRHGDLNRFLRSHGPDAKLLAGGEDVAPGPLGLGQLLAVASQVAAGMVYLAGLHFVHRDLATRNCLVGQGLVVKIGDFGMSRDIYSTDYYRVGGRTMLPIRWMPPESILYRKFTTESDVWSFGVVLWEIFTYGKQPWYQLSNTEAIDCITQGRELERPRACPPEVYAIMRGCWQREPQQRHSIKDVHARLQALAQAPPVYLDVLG
Sequence of Serine/threonine-protein kinase tousled-like 2 (Homo sapiens) (Q86UE8 whole entry, looked up): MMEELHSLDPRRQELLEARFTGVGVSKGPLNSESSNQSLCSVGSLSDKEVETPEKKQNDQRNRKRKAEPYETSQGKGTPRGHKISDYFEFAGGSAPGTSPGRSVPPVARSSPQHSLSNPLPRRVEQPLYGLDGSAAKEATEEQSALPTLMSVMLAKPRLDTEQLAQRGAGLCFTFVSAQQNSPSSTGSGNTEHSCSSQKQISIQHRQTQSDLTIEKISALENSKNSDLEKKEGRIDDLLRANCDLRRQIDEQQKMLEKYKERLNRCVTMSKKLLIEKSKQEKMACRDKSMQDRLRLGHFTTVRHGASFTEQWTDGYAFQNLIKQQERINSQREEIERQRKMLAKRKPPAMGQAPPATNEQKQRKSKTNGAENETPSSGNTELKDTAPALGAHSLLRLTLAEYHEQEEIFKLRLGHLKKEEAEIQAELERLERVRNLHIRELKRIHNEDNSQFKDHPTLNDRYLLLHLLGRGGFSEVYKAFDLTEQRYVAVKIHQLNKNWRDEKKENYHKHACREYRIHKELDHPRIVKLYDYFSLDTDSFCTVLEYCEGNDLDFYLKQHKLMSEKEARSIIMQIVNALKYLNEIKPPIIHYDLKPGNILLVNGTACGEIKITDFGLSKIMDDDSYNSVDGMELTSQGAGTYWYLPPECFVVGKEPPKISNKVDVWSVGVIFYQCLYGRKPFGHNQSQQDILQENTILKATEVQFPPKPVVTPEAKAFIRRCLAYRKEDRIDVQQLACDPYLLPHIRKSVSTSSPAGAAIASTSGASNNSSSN
Sequence of Angiopoietin-1 receptor (Homo sapiens) (Q02763 whole entry): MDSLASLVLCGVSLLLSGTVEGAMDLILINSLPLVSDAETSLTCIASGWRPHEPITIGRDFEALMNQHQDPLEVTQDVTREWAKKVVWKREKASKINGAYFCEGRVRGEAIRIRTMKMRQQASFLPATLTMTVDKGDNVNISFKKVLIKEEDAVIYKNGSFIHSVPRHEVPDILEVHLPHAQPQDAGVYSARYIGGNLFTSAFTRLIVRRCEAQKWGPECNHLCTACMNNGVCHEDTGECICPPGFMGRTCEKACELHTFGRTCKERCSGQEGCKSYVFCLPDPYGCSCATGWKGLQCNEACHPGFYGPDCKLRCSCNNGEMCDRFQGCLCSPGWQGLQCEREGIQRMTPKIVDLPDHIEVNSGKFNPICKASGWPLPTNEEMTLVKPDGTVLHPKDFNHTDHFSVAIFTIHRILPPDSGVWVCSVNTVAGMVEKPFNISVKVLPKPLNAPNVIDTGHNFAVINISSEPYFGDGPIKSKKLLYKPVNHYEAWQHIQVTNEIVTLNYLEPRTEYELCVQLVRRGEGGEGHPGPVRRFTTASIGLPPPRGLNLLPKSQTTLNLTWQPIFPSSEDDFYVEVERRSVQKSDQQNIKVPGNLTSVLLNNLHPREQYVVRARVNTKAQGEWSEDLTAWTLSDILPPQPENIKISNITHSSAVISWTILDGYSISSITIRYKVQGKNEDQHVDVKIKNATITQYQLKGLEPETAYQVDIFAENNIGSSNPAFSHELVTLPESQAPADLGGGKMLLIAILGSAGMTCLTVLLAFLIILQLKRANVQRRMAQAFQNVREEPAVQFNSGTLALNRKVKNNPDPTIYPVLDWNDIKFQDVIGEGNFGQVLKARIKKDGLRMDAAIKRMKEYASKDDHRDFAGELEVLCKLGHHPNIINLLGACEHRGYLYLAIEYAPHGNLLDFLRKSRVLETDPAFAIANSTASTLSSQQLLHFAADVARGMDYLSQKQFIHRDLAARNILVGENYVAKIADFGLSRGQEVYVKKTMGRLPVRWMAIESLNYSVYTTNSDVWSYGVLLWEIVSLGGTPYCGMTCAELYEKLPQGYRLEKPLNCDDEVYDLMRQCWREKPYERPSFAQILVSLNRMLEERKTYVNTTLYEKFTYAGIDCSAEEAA

For `NC(=O)c1ccc2[nH]c(-c3ccc(Oc4ccc(Cl)cc4)cc3)nc2c1`, the residual activity in assay [1] is 84%; in assay [2] it was 63%; in assay [3] it was 54%; in [4], 33%; in assay [5], 82%; in [6], 82%. Further, the residual activity in assay [7] is 75%; in assay [8], 91%; in assay [9], 86%; in assay [10] it was 82%; in assay [11], 101%; in [12] it was 80%. Further, the residual activity in assay [13] came out at 95%; in assay [14], 106%; in [15], 92%; in assay [16], 109%; in assay [17], 131%; in assay [18], 78%. Moreover, the residual activity in assay [19] is 54%; in assay [20], 103%.
Regarding `O=[N+]([O-])c1ccc(-c2nc(-c3ccc(F)cc3)c(-c3ccncc3)[nH]2)cc1`, the residual activity in [1] was 102%; in assay [2] it was 92%; in [3], 57%; in assay [4], 75%; in [5], 99%; in [6], 100%. For the same compound, the residual activity in [7] stood at 90%; in [8] it was 92%; in [9], 107%; in [10] it was 101%; in [11], 97%; in assay [12], 85%. The residual activity in assay [13] turned out to be 94%; in [14], 98%; in assay [15] it was 70%; in assay [16], 98%; in [17], 86%; in assay [18] it was 96%. The results for the residual activity in [19] and in assay [20] were 90% and 98%, respectively.
Turning to `Nc1nc(Nc2ccc(S(N)(=O)=O)cc2)nn1C(=S)Nc1c(F)cccc1F`, the residual activity came out at 0% in assay [1]; 0% in assay [2]; 51% in assay [3]; 30% in assay [4]; 91% in assay [5]; 71% in [6]. The residual activity is 6% in assay [7]; 3% in assay [8]; 4% in assay [9]; -1% in assay [10]; 16% in assay [11]; 12% in assay [12]. Moreover, the residual activity in assay [13] was 12%; in assay [14], 78%; in assay [15] it was 23%; in assay [16] it was -1%; in [17] it was -2%; in assay [18], 0%. In addition, the residual activity was -1% in assay [19] and 0% in [20].

(Values after ChEMBL document CHEMBL2218924, “A broad activity screen in support of a chemogenomic map for kinase signalling research and drug discovery” (Biochem J, 2013).)
